Screens from PubChem.
MazF activator: activators of E. coli MazEF toxin-antitoxin RNase, primary screen, biochemical, fluorescence, uHTS. AID 504720, 2011. FAM/BHQ RNA-DNA oligo cleavage fluorescence, 5 h. 350,000 compounds, 0.32% hits. activation, % at 20 µM; in the data active = activation above about 50%
Bead autofluor: compound fluorescence in toxin protease inhibitor counterscreen | compound autofluorescence counterscreen, microsphere flow cytometry; active compounds read high | fluorescence intensity (no concentration beside the values) | 360,000 compounds, 3.1% hits; in the data active = fluorescence intensity above about 16000; inconclusive = no clear call, values can overlap the other calls
BoNT-A LC inh2: BoNT/A light chain protease inhibitors, primary screen, biochemical, flow cytometry, MLPCN library. 360,000 compounds, 0.17% hits. AID 588499, 2011. Botulinum neurotoxin type A light chain protease (Clostridium botulinum A str. ATCC 3502). inhibition, % at 10 µM. multiplex microsphere protease substrate cleavage; also: plate controls were buffer without enzyme for full effect and enzyme alone for no effect
PfHsp40 rescue: rescue of yeast from PfHsp40 toxicity, primary screen, S. cerevisiae, ATP luminescence; 340,000 compounds, 0.68% hits; growth rescue, % at 12.5 µM; S. cerevisiae expressing PfHsp40, growth rescue; AID 504582, 2011; in the data active = growth rescue above about 28%, passing the limit was not always enough; inconclusive = no clear call, values can overlap the other calls;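 also: yeast W303a lacking pdr1 and pdr3 grown in galactose medium; growth measured after three days at 30 °C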
Anthrax LF prot: Bacillus anthracis LF protease inhibitors, primary screen, biochemical, multiplex microsphere, MLPCN library; Lethal factor (Bacillus anthracis), P15917; multiplex microsphere protease cleavage assay; inhibition, % at 10 µM; 360,000 compounds, 0.12% hits; also: plate controls were buffer without enzyme for full effect and enzyme alone for no effect
BoNT F protease: BoNT/F light chain protease inhibitors, primary screen, biochemical, flow cytometry, MLPCN library; Botulinum neurotoxin type F light chain protease (Clostridium botulinum); Multiplex microsphere protease cleavage assay; inhibition, % at 10 µM; 360,000 compounds, 0.22% hits; AID 588497, 2011; in the data active = inhibition above about 35%, passing the limit was not always enough; inconclusive = no clear call, values can overlap the other calls; also: plate controls were buffer without enzyme for full effect and enzyme alone for no effect
* hit, by the source's call; i = inactive; ? = inconclusive; nt = not tested or not shown; + = active, no number. Sampled rows, rich in hits. Any-hit rate of the full collection: about 4.3%. Rule as the data show it, unless noted: active = inhibition above about 30%; inconclusive = no clear call, values can overlap the other calls; inactive = below that.

SMILES	MazF activator	Bead autofluor	BoNT-A LC inh2	PfHsp40 rescue	Anthrax LF prot	BoNT F protease
CN(Cc1ccccc1)C(=O)CCC1CCN(S(C)(=O)=O)CC1	8.2	3629	-0.9	-0.6	8.5	5.1
C=CC(n1cncn1)C(O)(c1ccccc1)c1ccccc1 (stereo unspecified)	0.7	4090	0.0	145.6*	0.3	-5.1
Cc1nc2ncnn2c(C)c1CCC(=O)N1CCCCC1	6.8	4106	3.2	-0.8	5.2	20.6
O=C(c1ccc2nc3ccc(Cl)cc3c(=O)n2c1)N1CCC2(CC1)OCCO2	3.6	19917*	2.6	-0.3	0.6	2.3
CCCCn1c(CCn2nc(C)c(Br)c2C)n[nH]c1=S	0.2	23887*	-2.0	-0.9	-0.3	0.2
CCOC(=O)c1c(NC(=S)Nc2ccc(Cl)cc2)sc2c1CCN(C)C2	170.9*	15220	46.5*	2.8	34.1*	11.3
COc1cccc(N2C(=O)C(CC(=O)Nc3ccccc3)N(C3CCCCC3)C2=O)c1 (stereo unspecified)	-1.9	19391*	3.0	0.5	-3.6	5.6
O=C(CCC1CCCC1)Nc1ccccc1-c1ccccc1	0.2	1974	1.0	2.8	2.5	6.2
Nc1nc(-c2cccnc2)nn1C(=O)CCc1ccccc1	3.8	8911	0.4	0.1	-5.3	-1.4
O=c1cc(SCc2ccc(Cl)cc2Cl)nc[nH]1	-3.8	3172	-0.3	-0.4	-6.7	-5.2
O=C(Nc1ccc(S(=O)(=O)NCc2ccccc2)cc1)c1ccccc1[N+](=O)[O-]	115.6*	2471	-0.7	0.9	0.1	2.0
CN(Cc1ccccc1)C(=O)c1ccccc1C(=O)OCC(=O)N(Cc1ccccc1)C(C)(C)C	-0.2	5929	-3.1	1.8	-4.3	-0.7
C=Cn1c(C(=O)O)ccc1-c1ccc(CC)cc1	-7.6	5802	-2.5	7.8	-6.0	-9.5
COc1ccc(OC(=O)CN2C(=O)C3C4CCC(C4)C3C2=O)cc1 (stereo unspecified)	8.9	2054	0.6	-2.0	1.6	-6.2
CCN1CCN(CC#CCOc2ccccc2OC)CC1	3.7	3125	0.0	0.8	-21.1	?
O=C(Oc1ccc2c(c1)OCO2)c1cc2c(s1)CCC2	-1.9	3933	2.1	0.8	-0.6	53.7*
CN1CCN(c2ccc([N+](=O)[O-])cc2C(=O)c2ccc(Br)cc2)CC1	11.2	23704*	-1.7	-0.9	-5.7	-3.3
CCOc1ccc(N=C(NC#N)SCC)cc1	-1.6	13339	-6.0	1.8	-6.5	-12.9
CC(C)(C)OC(=O)N1CCC(NC(=O)c2[nH]c(C(F)(F)F)nc2-c2ccccc2)CC1	nt	5642	0.2	nt	-5.6	5.8
Cn1c(=O)c(N)c2c3c(c(Br)ccc31)C(=O)c1ccccc1-2	i	3760	38.1*	1.3	19.4	-0.8
Cc1ccc(NS(=O)(=O)c2cccc(C(=O)O)c2)c(C)c1	-2.7	7495	1.3	0.3	2.9	0.4
O=S(=O)(Nc1cccc(-c2ccc(N3CCCCCC3)nn2)c1)c1ccc(F)cc1	18.0	6208	0.1	1.2	0.3	-0.9
COc1ccc(C2C(Oc3ccccc3)C(=O)N2c2cc(C)ccc2C)cc1OC (stereo unspecified)	3.7	20605*	-1.0	2.6	-11.4	-2.8
Cc1cccc(NC(=S)N(C)C2(c3ccccc3Cl)CCCCC2=O)c1 (stereo unspecified)	1.5	22871*	1.9	3.5	-0.9	-0.5
CC(=O)c1c(C)[nH]c(C(=O)N2CCN(c3ccc(F)cc3)CC2)c1C	-3.3	23763*	-4.5	0.4	-3.4	-5.0
SMILES	MazF activator	Bead autofluor	BoNT-A LC inh2	PfHsp40 rescue	Anthrax LF prot	BoNT F protease
CC1C(=O)CC2C3(C)CCC2(C(C)C(=O)O)C(=O)C13 (stereo unspecified)	nt	5561	-0.5	nt	-2.8	-5.8
COc1ccc(NC(=S)Nc2cccc3cnccc23)cc1	70.0*	2376	-0.6	-0.9	-2.7	-14.9
Cc1ccc(S(=O)(=O)NC2CC3CCC2C3)cc1 (stereo unspecified)	4.5	6189	-0.1	nt	0.8	3.3
Cc1cc(F)ccc1S(=O)(=O)N1CCCOC1CNC(=O)C(=O)NCc1cccnc1 (stereo unspecified)	-0.7	5482	0.1	0.3	3.2	-8.2
O=[N+]([O-])c1cc(C(F)(F)F)ccc1NCC1CCCO1 (stereo unspecified)	92.3*	3747	-5.8	0.6	9.5	?
COC(=O)c1cccc(S(=O)(=O)N2CCCC2)c1	2.4	2380	0.1	0.6	-1.6	2.3
COc1ccc2c3c([nH]c2c1)C1(NCC3)C(=O)Nc2ccccc21 (stereo unspecified)	0.5	4494	-1.0	0.8	-1.9	-12.6
Cc1ccc(NC(=O)CNC(=O)c2ccc(C)o2)cc1	6.7	3877	?	-1.2	-12.0	?
CCN1CCN(C(c2cc3cc4c(cc3[nH]c2=O)OCO4)c2nnnn2C(C)(C)CC)CC1 (stereo unspecified)	3.3	20945*	4.6	0.2	-9.3	4.5
Nc1nonc1-c1noc(-c2ccccc2)n1	-4.7	20869*	6.3	0.7	0.1	8.2
O=C(Cn1[nH]c(=O)c2ccccc2c1=O)NC1CCN(Cc2ccccc2)CC1	4.6	23670*	-2.2	-0.4	-1.3	-0.3
CCN(CC)S(=O)(=O)c1cccc(C(=O)NC(C)C(c2cccs2)N2CCCC2)c1 (stereo unspecified)	3.0	17341*	0.9	0.1	4.5	4.4
COc1ccccc1S(=O)(=O)Cc1ccc(C(=O)N2CCN(c3ccccc3)CC2)o1	-10.9	21717*	0.5	-0.7	0.0	-0.3
Cc1ccc(S(=O)(=O)CC(O)CN2CCCC2=O)cc1 (stereo unspecified)	0.5	9881	0.4	-0.8	3.9	3.0
COCCn1c(Cc2ccccc2)nnc1SCC(=O)NC1CCCCC1	-30.0	3084	-0.9	-3.6	16.7	-17.1
C=CCn1c(N)c(C(=O)NCc2cccnc2)sc1=S	0.0	9404	-0.5	0.2	-5.3	3.0
COc1ccccc1N1CCN(C(=O)N2CCOCC2)CC1	-1.0	23262*	-2.0	-1.1	-0.6	-2.5
Brc1cnc2nc(SC/C=C/c3ccccc3)[nH]c2c1	-6.1	3188	1.8	-0.4	5.6	?
CCCc1cc(N2CCCC(C(=O)NCC)C2)n2ncnc2n1 (stereo unspecified)	3.5	20607*	-0.2	0.0	-0.2	0.6
COc1cccc(CNC(=O)Cn2nc(-c3ccc(Cl)cc3)ccc2=O)c1	-7.8	21110*	-1.2	0.8	-0.8	-2.6
CC(=O)c1ccc(OC(=O)COc2ccccc2Cl)cc1	3.5	32253*	-126.3	1.5	-115.2	?
COc1ccc(C(CC(=O)O)c2cc(OC)c(OC)c(OC)c2)cc1OC (stereo unspecified)	6.8	4110	0.1	-0.7	-6.6	-2.5
CCN(CC)c1ccc(/C=N/Nc2nc3ccccc3[nH]2)c(O)c1	26.8	2350	0.1	157.6*	-12.2	-25.8
